# PubChem BioAssay AID463213 (Sanford-Burnham Center for Chemical Genomics, 2010)
# The whole screen tested about 7,400 compounds, of which about 4,100 (55%) were called active. The set was probably picked from earlier hits. These entries were drawn from the full list. Unmarked numbers belong to inactive results.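 How the source made its calls: active means inhibition of yeast growth at or above a set limit in either of two repeat tests at 20 µM; inactive means the rest.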
# Assay: growth inhibitors of tim10-1 mutant yeast, confirmation, single concentration, luminescence, S. cerevisiae (AID 463213);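 further: tim10-1 mutant grown at permissive 25 °C to find synthetic lethal compounds; 0% = DMSO yeast wells and 100% = medium wells without yeast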
# Settings: S. cerevisiae tim10-1 ts strain growth, BacTiter-Glo, 24 h; at 20 µM; active compounds read high
row,Structure (SMILES),inhibition
1,CC(C)CCNC(=O)c1ccc2c(Cl)c3c(nc2c1)CCC3,35% (active)
2,COc1ccc(CCNc2cc(C)nc3c(-c4ccc(Cl)cc4)c(C)nn23)cc1OC,24%
3,CCOC(=O)CSc1nc2c(c(=O)n(Cc3ccccc3Cl)c(=O)n2C)n1C,31.1%
4,COc1ccccc1C(=O)NC(=S)Nc1ccccc1N1CCCCC1,19.4%
5,CCc1nn(CCCC(=O)Nc2ccc(C)cc2C)c(=O)c2cc3occc3n12,-8.95%
6,COc1ccc(Oc2cn[nH]c2-c2ccc(OC)cc2O)cc1,39.3% (active)
7,COc1ccc(/C=C/C2=CC(C)(C)NC(=S)N2)c(OC)c1,20.4%
8,Cc1cccc(NC(=S)Nc2ccc(Cl)c(Cl)c2)c1,50.9% (active)
9,COC(=O)CCc1sc(Nc2ccc(Br)cc2)nc1-c1ccc(OC)cc1,19.9%
10,COc1ccc(/C(N)=N/OC(=O)Cc2ccccc2)cc1,15.5%
11,O=[N+]([O-])c1ccc2oc(-c3cccc(O)c3)nc2c1,49.8% (active)
12,CC1=C/C(=N\OS(=O)(=O)c2ccccc2)C=CC1=O,60.8% (active)
13,CCn1c(COc2c(C)cccc2C)nnc1SCc1nc2ccccc2c(=O)[nH]1,20.1%
14,CNC(C)C#Cc1ccc2sc3cc(OC)c(OC)cc3c(=O)c2c1 (centres undefined),31.8% (active)
15,O=C(Nc1nnc(SCc2c(Cl)cccc2Cl)s1)C1CCCO1 (centres undefined),37% (active)
16,COC(=O)c1c(NC(=O)COc2ccc(Cl)cc2Cl)sc2c1CC(C)(C)NC2(C)C,14.3%
17,CCCc1[nH]nc2c1C(c1ccc(Br)s1)C(C#N)=C(N)O2 (centres undefined),79.5% (active)
18,O=C(c1ccccc1)N1CCC(CC2CC(c3ccc(Cl)cc3)=NO2)(C(=O)NCC2CCCCC2)CC1 (centres undefined),34% (active)
19,O=C(/C=C/c1ccc(Cl)c([N+](=O)[O-])c1)c1ccc(O)cc1,48.3% (active)
20,O=[N+]([O-])c1ccc(N/N=C2/CCCCC2c2ccccn2)c([N+](=O)[O-])c1 (centres undefined),38.6% (active)
21,N#C/C(=C\c1cccnc1)C(=O)Nc1ccc(SC(F)F)cc1,17.2%
22,O=C(Oc1ccc(-c2nc(-c3ccccn3)no2)cc1)c1ccccc1,30.3%
23,Cc1cc(N)n2nc(-c3ccc(C(C)(C)C)cc3)cc2n1,42% (active)
24,CCOC(=O)N1CCN(C(=O)c2cc3c(-c4ccc(Cl)cc4)nn(C)c3s2)CC1,22.4%

row,Structure (SMILES),inhibition
1,CC(=O)Nc1ccc(/C=C/C(=O)c2ccccc2)cc1,36.3% (active)
2,O=C(/C=C/c1ccc(Cl)cc1Cl)NCc1ccco1,34.4% (active)
3,COc1ccccc1CNC(=O)c1ccc(SC)cc1OC,20.9%
4,COc1ccc2nc(Nc3nc4cc5c(cc4s3)OCCO5)sc2c1,1.5%
5,CCCc1nc2c(c(=O)c3ccccc3n2C)c(=O)n1C1CCCCCC1,28.5%
6,Cc1cc(C)c(S(=O)(=O)c2ccccc2)c(OC(=O)c2c(F)cccc2Cl)n1,41.5% (active)
7,COc1ccc(C(=O)OCC(=O)c2cc(C)n(CC3CCCO3)c2C)cc1[N+](=O)[O-] (centres undefined),6%
8,O=[N+]([O-])c1c(NCCO)cc(Sc2nc3ccccc3s2)c2nonc12,19% (active)
9,CCN1CCN(C(c2cccnc2)c2cc(Cl)c3cccnc3c2O)CC1 (centres undefined),34% (active)
10,CCOc1cc(-c2conc2N)cc(OCC)c1OCC,20.5%
11,Cc1cc(C)nc(S/C=C/C(=O)c2ccccc2)n1,71% (active)
12,COc1ccc(C(=O)Nc2ccc(-n3nncc3C(C)(C)C)cc2)cc1,38.6% (active)
13,O=C(COC(=O)CCOc1ccccc1)Nc1cc(S(=O)(=O)N2CCCCC2)ccc1Cl,30.2%
14,O=C(/C=C/Sc1ncn[nH]1)c1ccc(Cl)cc1,69.7% (active)
15,COc1ccc(OC)c(-c2c(=O)n(OCc3ccccc3Br)c3ccccc3[n+]2[O-])c1,24.3%
16,CCOC(=O)c1c(N)nn(C(=O)c2ccccc2)c1-c1ccccc1,16.3%
17,COc1cccc(Cn2cnc3c([N+](=O)[O-])c(C)c(C)cc32)c1,25.6%
18,COc1ccccc1C1C(C#N)=C(N)Oc2c1c(-c1ccccc1)nn2-c1ccccc1 (centres undefined),21.8%
19,c1ccc(-c2cn3c(n2)CCc2ccc4cccnc4c2-3)cc1,30.3% (active)
20,Cn1c(C(=O)OC(C(=O)NC2CCCCC2)c2ccccn2)cc2sccc21 (centres undefined),17.9%
21,CCOC(=O)C1=C(C)N=c2s/c(=C\C(=O)OC)c(=O)n2C1c1ccc(OC)cc1 (centres undefined),24.7%
22,Cc1ccc(C(=O)CCC(=O)N(C)CC(=O)Nc2c(Cl)cccc2Cl)cc1,-3%
23,CN1CCN(c2ccccc2NC(=O)COc2ccc(C3CCCCC3)cc2)CC1,12.4%
24,CN(C(=O)CC(NC(=O)c1ccccc1)(c1ccccc1)c1ccccc1)c1ccccc1,31.1% (active)

row,Structure (SMILES),inhibition
1,CCc1cc(C(N)=O)c(NC(=O)c2ccc(OC)cc2)s1,58.2% (active)
2,COc1ccccc1-n1ccnc(SCC(=O)NC2CCCCC2)c1=O,11.8%
3,CN(C)N1C(N)=C(C#N)C(c2ccc(Br)cc2)C2=C1CCCC2=O (centres undefined),8.4%
4,O=C1NC(Nc2nc3ccccc3s2)(C(F)(F)F)C(=O)N1C1CCCCC1 (centres undefined),35.5% (active)
5,O=C(/C=C/c1ccc(Cl)c([N+](=O)[O-])c1)c1cccnc1,62% (active)
6,COc1cc(/C=C2/C(=O)ON=C2C)ccc1OCc1ccccc1F,26.9%
7,CSC(=S)N/N=C/c1c[nH]c2ccccc12,41.7% (active)
8,CSc1ccc(S(=O)(=O)NC2CCCCC2)cc1,22.4%
9,COc1ccc(Nc2nc(N)nc(CSC(=S)N3CCC(C)CC3)n2)cc1,29.9%
10,COc1ccc(C(C[N+](=O)[O-])n2nc(C)cc2C)cc1 (centres undefined),38.1% (active)
11,CCOC(=O)c1c(-c2ccccc2)oc2cc(Br)c(O)cc12,39.4% (active)
12,COc1ccc(-n2cc(-c3ccccc3)c3c(=S)nc[nH]c32)cc1,34.4% (active)
13,COc1ccc(C(=O)Nc2ccccc2C(=O)N/N=C/c2ccccc2OC)cc1,56.6% (active)
14,COc1cc(N=Cc2c(O)[nH]c3ccccc23)cc(OC)c1OC,20.7%
15,COc1ccc2c(c1)c(C(=O)N/N=C/c1cccs1)c(C)n2C,28.8%
16,C=CS(=O)c1sc(Cl)c(N2CCOCC2)c1[N+](=O)[O-] (centres undefined),83.8% (active)
17,S=C(NCc1ccc(Cl)cc1)NC12CC3CC(CC(C3)C1)C2,3.55%
18,CC(Nc1nc(C(F)(F)F)nc2ccccc12)c1cccs1 (centres undefined),30.1% (active)
19,O=C1CC(c2ccccc2)=NN1c1ccc([N+](=O)[O-])cc1,23.8%
20,O=C(Cc1ccc(Cl)c(Cl)c1)Nc1ccc(SC(F)F)cc1,35.9% (active)
21,Cc1ccc(Oc2cnn(-c3ccccc3)c(=O)c2Br)cc1,41.2% (active)
22,Cc1cccc(/C(N)=N/OC(=O)c2ccccc2Cl)c1,50.9% (active)
23,CC(C)(C)NC(=O)NC(=O)COC(=O)CCC1CCCCC1,37.9% (active)
24,COc1ccc(C)cc1Nc1nc(C)nc2c1oc1ccccc12,25.5%

row,Structure (SMILES),inhibition
1,C=CCNC(=S)N1CCN(CCN=Cc2c(C)[nH]n(-c3ccc([N+](=O)[O-])cc3)c2=O)CC1,27.4%
2,Cc1nonc1C1CCCN1C(=O)c1cc(COc2cccc(C(F)(F)F)c2)on1 (centres undefined),41.6% (active)
3,S=C(NCCCc1ccccc1)Nc1ccc(Br)cc1,36.3% (active)
4,CN(C)CCN(C(=O)C1=COCCO1)c1nc2ccc(Cl)cc2s1,69% (active)
5,CCOC(=O)C1(S(=O)(=O)c2ccccc2)CCN(Cc2ccccc2)CC1,14.3%
6,Nc1ccccc1SC(C[N+](=O)[O-])c1ccccc1 (centres undefined),47.1% (active)
7,Cc1ccc(S/C(=N\S(=O)(=O)c2ccc(Cl)cc2)c2ccccc2)cc1,35.6% (active)
8,Cc1ccc(C(=O)COc2cccc(NC(=O)c3ccco3)c2)cc1,5.8%
9,CCn1nccc1C(=O)Nc1ccc(Cl)c(Cl)c1,37.8% (active)
10,Cc1sc2ncnc(SCC(=O)Nc3ccc(CN4CCCC4)cc3)c2c1C,23.3%
11,O=C1c2cccc3c([N+](=O)[O-])ccc(c23)C(=O)N1CC1CCCO1 (centres undefined),46.5% (active)
12,Fc1ccc(/C=N/Nc2nc(-c3cccnc3)nc3ccccc23)cc1,33.9% (active)
13,N/C(Cc1ccc([N+](=O)[O-])cc1)=N\OC(=O)C1CCCCC1,79.8% (active)
14,O=C1C=CC(=O)N1c1ccc(N2CCCCC2)cc1,92.6% (active)
15,COc1ccc(CCNCc2c(-c3ccccc3)n(C)c3ccccc23)cc1,19.6%
16,C=CCNc1nc(Nc2ccc(Cl)cc2)nc(OC)n1,2.4%
17,O=c1nc2s/c(=C\c3ccco3)c(=O)n2nc1Cc1ccccc1,66.9% (active)
18,O=C(Nc1ccccc1)c1nnsc1S(=O)(=O)c1ccc(Cl)cc1,85.3% (active)
19,CCOC(=O)N1CCC(N2Cc3cccc(C(=O)Nc4c(C)cccc4CC)c3C2=O)CC1,16.6%
20,Cc1nc2ccccc2cc1OCc1ccc(F)cc1,9.05%
21,CCc1ccc2oc(-c3ccc(N)cc3)nc2c1,41.8% (active)
22,C[C@@H](NC(=O)OC(C)(C)C)c1nnc(S(=O)(=O)Cc2ccccc2)o1,48.3% (active)
